Source: PubChem BioAssay
Entries with a potency or affinity are not part of this list. Records with an inconclusive call do not appear. Calls of active or inactive are those of the source. Unless noted, no rule for the calls is given here.

Tests used:
[1] = cytotoxicity in PAX8-dependent RMG-1 cells, dose response, cell-based, cherry-pick (AID 687029;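 active = signal drop whose fitted half-maximal concentration is at most twice the top valid dose, in every test run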;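 also: cells exposed to compound for 96 hours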)
[2] = cytotoxicity in IOSE-T80 ovarian epithelial cells, dose response, selectivity assay for PAX8 inhibitor project, cell-based, cherry-pick (AID 687032;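 active = fitted half-maximal concentration for viability loss no higher than twice the top valid dose, in every repeat run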;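 also: cells exposed to compound for 96 h before reading; 0% = neutral control wells and -100% = 2 µM mitoxantrone kill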)
[3] = inhibitors of CMV-promoter luciferase reporter, dose response, counter-screen for Pax8 inhibitor project, cell-based, HEK293, luminescence, dry powder (AID 743020;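 active = signal-lowering compounds whose fitted half-maximal concentration is at or below twice the top tested dose in every run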;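 also: HEK293 cells stably expressing the CMV luciferase reporter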)
[4] = non-specific cell cytotoxicity, dose response, cytotoxicity control for PAX8 inhibitor project, plate reader, dry powder samples (AID 743021)
[5] = IGROV1 ovarian cancer cell cytotoxicity, dose response, PAX8 inhibitor project, plate reader, dry powder samples (AID 743043);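 also: more negative means fewer viable cells or more cytotoxicity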
[6] = NIH:OVCAR-3 ovarian cancer cell cytotoxicity, dose response, PAX8 inhibitor project, plate reader, dry powder samples (AID 743044); settings: max activity: at 35 µM, hits give low values unless noted
[7] = IOSE-T80 ovarian epithelial cell cytotoxicity, dose response, cytotoxicity control for PAX8 inhibitor project, plate reader, dry powder samples (AID 743045);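 also: 0% = neutral control median and -100% = positive control median; more negative values mean more cell killing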
[8] = A2780 ovarian cancer cell cytotoxicity, dose response, cytotoxicity control, plate reader, dry powder samples (AID 743046);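 also: 0% = neutral control wells and -100% = cytotoxic reference compound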
[9] = cytotoxicity in OVCAR8 ovarian cancer cells, dose response, PAX8 project, cell-based, plate reader, dry powder samples (AID 743197)

Measured: max activity

C[C@@H]1CN([C@@H](C)CO)C(=O)Cc2cc(NS(=O)(=O)c3ccc(F)cc3)ccc2O[C@H]1CN(C)Cc1ccc(Oc2ccccc2)cc1
inactive: [1] | [2] | [3] | [4] | [5] | [6] -22.3% [at 4.2 µM, hits give low values] | [7] | [8] | [9]

C[C@@H]1CCCCO[C@H](CN(C)C(=O)C2CCCCC2)[C@@H](C)CN([C@@H](C)CO)C(=O)c2cc(NC(=O)Nc3ccccc3)ccc2O1
inactive: [1] | [2] | [3] | [4] | [5] | [6] 37.9% [at 1 µM, hits give low values] | [7] | [8] | [9]

C[C@@H]1CN([C@H](C)CO)C(=O)c2cc(NC(=O)Nc3ccc(C(F)(F)F)cc3)ccc2O[C@@H](C)CCCCO[C@H]1CN(C)C(=O)Nc1ccc(F)cc1
inactive: [1] | [2] | [3] | [4] | [5] | [6] -1.73% | [7] | [8] | [9]

C[C@H](CO)N1C[C@H](C)[C@H](CN(C)C(=O)Nc2ccc(-c3cccs3)cc2)OCc2cnnn2CCCC1=O
inactive: [1] | [2] | [3] | [4] | [5] | [6] -11.7% | [7] | [8] | [9]

C[C@@H]1CN([C@@H](C)CO)C(=O)Cc2cc(NC(=O)C3CC3)ccc2O[C@H]1CN(C)Cc1ccc(-c2ccccc2)cc1
inactive: [1] | [2] | [3] | [4] | [5] | [6] 11.5% [at 0.26 µM, hits give low values] | [7] | [8] | [9]

CN1c2ccc(-c3ccc(C#N)cc3)cc2[C@@H]2[C@@H](CCN2C(=O)NC2CCCCC2)[C@@H]1CO
inactive: [1] | [2] | [3] | [4] | [5] | [6] -6.17% [at 4.2 µM, hits give low values] | [7] | [8] | [9]

C[C@H](CO)N1C[C@H](C)[C@H](CN(C)Cc2ccc3c(c2)OCO3)Oc2ccc(NC(=O)Nc3cccc4ccccc34)cc2C1=O
inactive: [1] | [2] | [3] | [4] | [5] | [6] 49.4% [at 4.2 µM, hits give low values] | [7] | [8] | [9]

C[C@@H]1CCCCO[C@@H](CN(C)C(=O)C2CCCCC2)[C@H](C)CN([C@H](C)CO)C(=O)c2cc(NC(=O)Nc3ccc(F)cc3)ccc2O1
inactive: [1] | [2] | [3] | [4] | [5] | [6] -21.5% | [7] | [8] | [9]

C[C@@H]1CN([C@@H](C)CO)C(=O)Cc2cc(NC(=O)Nc3ccc(F)cc3)ccc2O[C@H]1CN(C)Cc1ccc(Cl)c(Cl)c1
inactive: [1] | [2] | [3] | [4] | [5] | [6] 11.5% [at 4.2 µM, hits give low values] | [7] | [8] | [9]

C[C@H](O)C#Cc1ccc2c(c1)O[C@H](CN(C)Cc1ccc(-c3ccccc3)cc1)[C@@H](C)CN([C@H](C)CO)S2(=O)=O
inactive: [1] | [2] | [3] | [4] | [5] | [6] 15.2% [at 16 µM, hits give low values] | [7] | [8] | [9]

C[C@@H]1CCCCO[C@@H](CN(C)Cc2ccccc2)[C@@H](C)CN([C@H](C)CO)C(=O)c2cc(NC(=O)Nc3ccc(C(F)(F)F)cc3)ccc2O1
inactive: [1] | [2] | [3] | [4] | [5] | [6] -13.2% | [7] | [8] | [9]

C[C@@H]1CCCCO[C@H](CN(C)C(=O)Nc2ccc(C(F)(F)F)cc2)[C@@H](C)CN([C@@H](C)CO)C(=O)c2cc(NS(=O)(=O)c3cccs3)ccc2O1
inactive: [1] | [2] | [3] | [4] | [5] | [6] -19.5% [at 4.2 µM, hits give low values] | [7] | [8] | [9]

C[C@@H]1CCCCO[C@@H](CN(C)Cc2ccc(Cl)c(Cl)c2)[C@H](C)CN([C@H](C)CO)C(=O)c2cc(NS(=O)(=O)c3ccccc3)ccc2O1
inactive: [1] | [2] | [3] | [4] | [5] | [6] 8.76% [at 1.95 µM, hits give low values] | [7] | [8] | [9]

C[C@@H]1CN([C@H](C)CO)C(=O)Cc2cc(NC(=O)Cc3ccccc3)ccc2O[C@@H]1CN(C)Cc1ccc(C(F)(F)F)cc1
inactive: [1] | [2] | [3] | [4] | [5] | [6] -9.67% [at 0.26 µM, hits give low values] | [7] | [8] | [9]

COc1ccc(S(=O)(=O)Nc2ccc3c(c2)C(=O)N([C@@H](C)CO)C[C@H](C)[C@H](CN(C)Cc2ccc(C(F)(F)F)cc2)OCCCC[C@@H](C)O3)cc1
inactive: [1] | [2] | [3] | [4] | [5] | [6] 26.1% | [7] | [8] | [9]

O=C(C[C@H]1CC[C@H]2[C@@H](COC[C@@H](O)CN2Cc2ccc(F)cc2)O1)NCc1ccccc1Cl
inactive: [1] | [2] | [3] | [4] | [5] | [6] -7.1% | [7] | [8] | [9]

C[C@@H]1CCCCO[C@@H](CN(C)Cc2ccc(Cl)c(Cl)c2)[C@H](C)CN([C@@H](C)CO)C(=O)c2cc(NC(=O)Cc3ccccc3)ccc2O1
inactive: [1] | [2] | [3] | [4] | [5] | [6] -29.2% [at 16 µM, hits give low values] | [7] | [8] | [9]

C[C@@H]1CCCCO[C@@H](CN(C)C(=O)Cc2ccccc2)[C@@H](C)CN([C@@H](C)CO)C(=O)c2cc(NC(=O)Nc3ccc(C(F)(F)F)cc3)ccc2O1
inactive: [1] | [2] | [3] | [4] | [5] | [6] -12.2% [at 16 µM, hits give low values] | [7] | [8] | [9]

CN1C[C@@H]2[C@H](c3ccccc31)[C@H](CO)N2Cc1ccccc1Cl
inactive: [1] | [2] | [3] | [4] | [5] | [6] 22.5% | [7] | [8] | [9]

C[C@H](CO)N1C[C@H](C)[C@@H](CN(C)Cc2ccc(Cl)c(Cl)c2)OCCCC[C@H](C)Oc2ccc(NC(=O)Nc3ccc(C(F)(F)F)cc3)cc2C1=O
inactive: [1] | [2] | [3] | [4] | [5] | [6] 35.5% [at 2.1 µM, hits give low values] | [7] | [8] | [9]

C[C@@H]1CCCCO[C@H](CN(C)Cc2ccc(C(F)(F)F)cc2)[C@H](C)CN([C@H](C)CO)C(=O)c2cc(NS(=O)(=O)c3ccc(F)cc3)ccc2O1
inactive: [1] | [2] | [3] | [4] | [5] | [6] -10.2% | [7] | [8] | [9]

Cc1ccc(S(=O)(=O)N[C@@H]2C=C[C@@H](CC(=O)N3CCC(Cc4ccccc4)CC3)O[C@@H]2CO)cc1
inactive: [1] | [2] | [3] | [4] | [5] | [6] -14.5% [at 16 µM, hits give low values] | [7] | [8] | [9]

Cc1ccc(S(=O)(=O)N(C)C[C@H]2Oc3ccc(NC(=O)Nc4ccc(C(F)(F)F)cc4)cc3CC(=O)N([C@@H](C)CO)C[C@H]2C)cc1
inactive: [1] | [2] | [3] | [4] | [5] | [6] 15.5% [at 0.26 µM, hits give low values] | [7] | [8] | [9]

Cc1ccc(S(=O)(=O)Nc2ccc3c(c2)CC(=O)N([C@H](C)CO)C[C@H](C)[C@@H](CN(C)Cc2ccc(Cl)c(Cl)c2)O3)cc1
inactive: [1] | [2] | [3] | [4] | [5] | [6] 29.2% [at 0.26 µM, hits give low values] | [7] | [8] | [9]

C[C@@H]1CCCCO[C@H](CN(C)S(=O)(=O)c2ccc(Cl)cc2)[C@@H](C)CN([C@@H](C)CO)C(=O)c2cc(NC(=O)CCC(F)(F)F)ccc2O1
inactive: [1] | [2] | [3] | [4] | [5] | [6] 17.2% [at 2.1 µM, hits give low values] | [7] | [8] | [9]

C[C@H](CO)N1C[C@H](C)[C@@H](CN(C)Cc2ccc(-c3ccccc3)cc2)Oc2ccc(NC(=O)Cc3ccccc3)cc2CC1=O
inactive: [1] | [2] | [3] | [4] | [5] | [6] -13.7% [at 0.5 µM, hits give low values] | [7] | [8] | [9]

C[C@H](CO)N1C[C@H](C)[C@H](CN(C)C(=O)NC2CCCCC2)Oc2cc(C#Cc3cccc(F)c3)ccc2S1(=O)=O
inactive: [1] | [2] | [3] | [4] | [5] | [6] 16.5% [at 0.5 µM, hits give low values] | [7] | [8] | [9]

C[C@H]1CCCCO[C@@H](CN(C)C(=O)c2ccccc2)[C@@H](C)CN([C@@H](C)CO)C(=O)c2cc(NC(=O)Nc3ccc(C(F)(F)F)cc3)ccc2O1
inactive: [1] | [2] | [3] | [4] | [5] | [6] 13.2% [at 1.1 µM, hits give low values] | [7] | [8] | [9]

C[C@@H]1CCCCO[C@@H](CN(C)Cc2ccc(C(F)(F)F)cc2)[C@H](C)CN([C@H](C)CO)C(=O)c2cc(NS(=O)(=O)c3ccc(Cl)cc3)ccc2O1
inactive: [1] | [2] | [3] | [4] | [5] | [6] -15.2% [at 1.1 µM, hits give low values] | [7] | [8] | [9]
